The values that follow come from PubChem BioAssay AID1851 (National Center for Advancing Translational Sciences (NCATS), 2009).

About 4,000 (25%) of roughly 16,000 compounds were called active. About 26% were inconclusive and are not listed. Calls come from the whole dose curve; as a rule, active = well fitted curve in the direction sought with a large enough effect; inconclusive = small, poorly fitted or top-dose-only effect, or effect the other way; inactive = no such curve, though single readings can be large or run the other way. A selection follows.
% is set by controls: 0 for no effect and ±100 for the full control effect.

Sequence of Cytochrome P450 2C9 (Homo sapiens) (P11712 whole entry, looked up): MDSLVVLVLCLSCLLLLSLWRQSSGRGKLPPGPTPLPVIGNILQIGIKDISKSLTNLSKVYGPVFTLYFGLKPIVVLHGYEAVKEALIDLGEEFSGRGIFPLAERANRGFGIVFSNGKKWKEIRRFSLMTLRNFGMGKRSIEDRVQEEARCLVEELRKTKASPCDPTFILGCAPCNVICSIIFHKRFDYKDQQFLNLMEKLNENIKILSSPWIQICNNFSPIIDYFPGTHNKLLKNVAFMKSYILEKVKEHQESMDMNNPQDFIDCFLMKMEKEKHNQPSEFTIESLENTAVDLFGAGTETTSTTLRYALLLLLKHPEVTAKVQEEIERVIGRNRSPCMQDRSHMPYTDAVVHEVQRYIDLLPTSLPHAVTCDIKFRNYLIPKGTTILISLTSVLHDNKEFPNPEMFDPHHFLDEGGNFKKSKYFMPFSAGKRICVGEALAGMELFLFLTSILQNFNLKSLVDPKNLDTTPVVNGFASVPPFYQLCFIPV

In this assay the target is Cytochrome P450 2C9 (Homo sapiens) (UniProt P11712). The assay can be described thus: Cytochrome panel assay with activity outcomes. To be noted: recombinant CYP, pro-luciferin dealkylation, luminescence, p450-cyp2c9; series mostly up to 57.1 µM; activity, negative = inhibition: at the top concentration. Here is the method:
The P450 gene superfamily is involved in the metabolism and clearance of xenobiotics. This assay used various human CYP P450 isozymes to measure the dealkylation of various pro-luciferin substrates to luciferin. The luciferin is then measured by luminescence after the addition of a luciferase detection reagent. Pro-luciferin substrate concentration in the assay was equal to its KM for its CYP P450 isozyme. Inhibitors and some substrates limit the production of luciferin, and decrease measured luminescence.
NCGC Assay Protocol Summary:
1, Reagent, 2 uL, Isozyme and Pro-Luciferin
2, Library compounds, 23 nl, 40 uM to 0.24 nM dilution series
3, Controls, 23 nl, Isozyme specific inhibitor
4, Reagent, 2 uL, NADPH regeneration solution
5, Incubation time, 60 min, Isozyme specific temperature
6, Reagent, 4ul, Detection reagent
7, Incubation time, 20 min, Isozyme specific temperature
8, Detection, 1 sec, ViewLux luminescent read
The luciferase-based P450-GloTM Screening Systems were obtained from Promega (Madison, WI) for CYP 1A2 (V9770), CYP 2C9 (V9790), CYP2 C19 (V9880), CYP 2D6 (V9890), and CYP 3A4 Luciferin-PPXE (V9910) and were adapted for 1,536-well microplates and an automated protocol. The control compounds furafylline for 1A2 (F124), sulfaphenazole for CYP 2C9 (S0758), ketoconazole for CYP 2C19 (K1003), quinidine for 2D6 (Q3625), and ketoconazole for 3A4 (K1003) were purchased from Sigma Aldrich (St. Louis, MO). Recombinant P450 enzymes were obtained from baculovirus constructs expressed in insect cells (BD/Gentest).
Medium-binding white solid Kalypsys plates used. Mixtures kept on ice. 1A2: 10 nM 1A2, 100 uM Luc-ME, 100 mM KPO4; 2C9: 10 nM 2C9, 100 uM Luc-H, 25 mM KPO4; 2C19: 5 nM 2C19, 10 uM Luc-H EGE, 50 mM KPO4; 2D6: 5 nM 2D6, 30 uM Luc-ME EGE, 100 mM KPO4; 3A4: 10 nM, 25 uM Luc-PPXE. All amounts are reflected in their final concentration, working concentration is 2x.
NADPH regeneration solution: 1.3 mM NADP+, 3.3 mM glucose-6-phosphate, 3.3 mM MgCl2, 0.4 U/mL glucose-6-phosphate dehydrogenase for all isozymes, 200 mM KPO4 for 3A4. Mixture prepared at RT but kept on ice during automated run.
RT incubation in auxilliary plate hotel for 1A2, 2D6, and 3A4; 37C for 2C9 and 2C19.
Keywords: P450, CYP1A2, CYP2C19, CYP2C9, CYP2D6, CYP3A4, Luciferase, MLSMR, MLSCN, NIH Roadmap, qHTS, NCGC
With `O=C(C1CC(=O)N(C2CCCC2)C1)N1CCC2(CC1)OCCO2` (stereo not drawn), the “activity, negative = inhibition” value is 27.7% (inactive).

Take `O=C(C[C@H](c1ccccc1)c1c(O)c2ccccc2oc1=O)c1ccccc1`: the half-maximal activity concentration (AC50) is 0.631 µM (active).

Turning to `C[C@]12CC[C@H]3c4ccc(O)cc4CC[C@@H]3[C@H]1CC[C@@H]2OP(=O)(O)O`, the “activity, negative = inhibition” value is 12.3% [at 11.4 µM] (inactive).

Take `NCCSC(c1ccccc1)c1ccccc1`: the half-maximal activity concentration (AC50) was 1 µM (active).

For the compound `CC(C)n1cnc2c(C(=O)N[C@H]3CN4CCC3CC4)cc(Cl)cc21`, the AC50 is 0.398 µM (active).

Regarding `O=C(O)[C@@H](O)[C@@H](O)[C@@H]1[O][Sb][O][C@@H]1CO`, the activity, negative = inhibition is 5.16% [at 11.4 µM] (inactive).

`O=C(Nc1ccccc1)N1CCC2(CC1)CCN(C(=O)Oc1ccccc1)CC2`: the “activity, negative = inhibition” value was -2.26% (inactive).

Turning to `CCCN(CCC)C1Cc2cc(OC)c(OC)cc2C1`, the “activity, negative = inhibition” value was -17% (inactive).

For the compound `O=C(c1csnn1)N1CCC2(CC1)CN(Cc1ccncc1)C2`, the AC50 is 10 µM (active).

`CC(C)CN1CC2(CCN(C(=O)c3ccncc3)CC2)C1`: the activity, negative = inhibition entry is “inactive”.

With `C[C@]1(O)CC[C@H]2[C@@H]3[C@@H](O)CC4=CC(=O)CC[C@@]4(C)[C@H]3CC[C@]21C`, the “activity, negative = inhibition” value was 14% [at 11.4 µM] (inactive).

`O=C(O)C(C(=O)O)P(=S)(S)c1ccccc1` (stereo not drawn): the activity, negative = inhibition was 4.02% [at 11.4 µM] (inactive).

Consider `CCCCN(CCCC)CCC(O)c1cc2c(Cl)cc(Cl)cc2c2cc(C(F)(F)F)ccc12` (stereo not drawn), for which the activity, negative = inhibition was 4.34% [at 25.6 µM] (inactive).

`COc1ccc(C(=O)OC2C[C@H]3CC[C@@H](C2)N3C)cc1OC` (stereo partly drawn): the “activity, negative = inhibition” value was 21.6% [at 25.6 µM] (inactive).

Regarding `Cc1cccc(NC(=S)NC2CC3CCCC(C2)N3Cc2cccs2)c1` (stereo not drawn), the “activity, negative = inhibition” value is -10.8% (inactive).

For the compound `Fc1ccc(C(OCCN2CCN(C/C=C\c3ccccc3)CC2)c2ccc(F)cc2)cc1`, the concentration at half-maximal activity (AC50) was 7.94 µM (active).

Take `Cc1nnc2ccc(-c3cccc(C(F)(F)F)c3)nn12`: the “activity, negative = inhibition” value is 2.62% (inactive).

As to `CCOc1ccc(C2C(C#N)=C(N)Oc3c2c(=O)oc2ccccc32)cc1` (stereo not drawn), the AC50 is 0.0224 µM (active).

As for `O=[As](O)(O)c1ccc(NCc2ccccc2)cc1`, the activity, negative = inhibition was -7.26% [at 11.4 µM] (inactive).

Take `CN(N=O)C(=O)N[C@H]1C(O)OC(CO)[C@@H](O)[C@H]1O` (stereo partly drawn): the “activity, negative = inhibition” value is -23.2% (inactive).

As to `Nc1ccccc1O.O.O=C(O)[C@H]1[O][Sb][O][C@H]1C(=O)O`, the activity, negative = inhibition was 14.2% [at 11.4 µM] (inactive).

As to `CC(C)(C)NC[C@H](O)c1cc(Cl)c(N)c(Cl)c1`, the “activity, negative = inhibition” value was 21% [at 25.6 µM] (inactive).

For `CS(=O)(=O)O[C@H]1CN2CCC1CC2`, the activity, negative = inhibition is 8.53% [at 11.4 µM] (inactive).

Turning to `CCc1ccc(CCN2CCCCC2)nc1`, the activity, negative = inhibition is -14.9% [at 11.4 µM] (inactive).

Regarding `O=C(COc1ccc2ccccc2c1)N1CCN(CC2CC3C=CC2C3)CC1` (stereo not drawn), the concentration at half-maximal activity (AC50) was 17.8 µM (active).

As for `COc1ccc2[nH]c3c(c2c1)CCN=C3C`, the activity, negative = inhibition is -24.9% [at 25.6 µM] (inactive).

In the case of `Cc1ccc(S(=O)(=O)NCC2CCC(C(=O)N3CCC4(CC3)OCCO4)CC2)cc1` (stereo not drawn), the “activity, negative = inhibition” value is 12.2% (inactive).

As for `C/C(O)=C(/C#N)C(=O)Nc1cc(Br)ccc1Br`, the activity, negative = inhibition entry is “inactive”.

On to `c1ccc2c(N3CCNCC3)cccc2c1`, for which the “activity, negative = inhibition” value was 20.9% (inactive).

As to `Cc1nc2ccccc2cc1C[N+]12CN3CN(CN(C3)C1)C2`, the activity, negative = inhibition is 18.3% [at 11.4 µM] (inactive).

In the case of `CCCN1CCO[C@@H]2c3cc(O)ccc3OC[C@@H]21`, the “activity, negative = inhibition” value was -20.6% (inactive).

As to `COc1ccccc1CC1C(=O)C2CCN1CC2` (stereo not drawn), the “activity, negative = inhibition” value is -28.3% (inactive).

With `O=C(Cn1ncc2ccsc2c1=O)N1CCC2(CC1)OCCO2`, the “activity, negative = inhibition” value is -7.07% (inactive).

Turning to `CCOC(=O)c1ncn2c1CN(C)C(=O)c1cc(F)ccc1-2`, the “activity, negative = inhibition” value was 0.585% (inactive).

Turning to `O=c1[nH]c(=O)n(CCC2=CCCCC2)c(O)c1C=Nc1cccc(F)c1`, the “activity, negative = inhibition” value was -22% (inactive).

Turning to `Cc1sc2ccccc2c1CC1=NCCN1`, the “activity, negative = inhibition” value was -12.9% (inactive).

On to `COC(=O)c1[nH]c2ccc(Br)cc2c1NC(=O)Oc1ccccc1`, for which the AC50 was 8.91 µM (active).

Take `N=C(N)n1cc(/C=N\N=C(N)N)cn1`: the “activity, negative = inhibition” value was 5.35% [at 11.4 µM] (inactive).

In the case of `COC(=O)N1CCC2(CCCN(C)C2)CC1`, the activity, negative = inhibition entry is “inactive”.

Take `C[C@H]1CN(C2CCC(C#N)(c3ccc(F)cc3)CC2)CC[C@@]1(C(=O)O)c1ccccc1` (stereo partly drawn): the “activity, negative = inhibition” value was 7.15% [at 25.6 µM] (inactive).

Turning to `C[C@@]12CC[C@H]3[C@@H](CC[C@@H]4C[C@H]5S[C@H]5C[C@]43C)[C@H]1CC[C@H]2O`, the AC50 was 0.00501 µM (active).

As to `CC(C)c1c(CN(C)[C@@H](C)Cc2ccccc2)n(C)n(-c2ccccc2)c1=O`, the AC50 is 7.94 µM (active).

Take `COc1cc2c(cc1OC)[C@]13CC[N@+]4(C)CC5=CCO[C@H]6CC(=O)N2[C@@H]1[C@@H]6[C@@H]5C[C@]34O`: the “activity, negative = inhibition” value was -6.22% [at 11.4 µM] (inactive).

As to `Cn1ccnc1`, the “activity, negative = inhibition” value was -9.78% (inactive).

`CN1CCc2cc3c(cc2[C@@H]1[C@@H]1OC(=O)c2c1ccc1c2OCO1)OCO3`: the “activity, negative = inhibition” value is -27.9% [at 25.6 µM] (inactive).

Turning to `c1ccc(CN2CCN(Cc3ccc4c(c3)OCCO4)CC2)cc1`, the “activity, negative = inhibition” value is -11.9% (inactive).

For the compound `C[C@H](N)[C@@H](O)c1ccccc1`, the activity, negative = inhibition is -10.4% [at 25.6 µM] (inactive).

Turning to `CC(C)CN1CCC2(CC1)CCN(C(=O)Oc1ccccc1)CC2`, the activity, negative = inhibition entry was “inactive”.

By AC50 is commonly meant the midpoint of the concentration-response curve, whichever way the signal moves.
